Assay results as given in PubChem BioAssay AID1159580 (chemical genetic matrix, 2015).
Among all 5,500 compounds or so, about 2,000 (36%) were called active. Roughly 18% stayed inconclusive and do not appear here. Cut-off read from the data, not from the text of the source: active = normalized growth mostly below about 0.91 (no sharp cut-off); inconclusive = no clear call, values can overlap the other calls; inactive = mostly above about 0.92. The list shows a part of the results.

Assay: chemical genetic growth profiling, strain panel (AID 1159580);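 note: tested at 20 µM; growth read once vehicle control cultures reached saturation at 30 °C; 1 = growth at the plate median or of vehicle wells; lower values mean less growth of the strain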
Details: growth OD
[1] = S. cerevisiae deletion strains, locus YDL101C, strain DUN1, active compounds read low
[2] = S. cerevisiae deletion strains, locus YHR030C, strain SLT2, active compounds read low
[3] = S. cerevisiae deletion strains, locus YAL013W, strain DEP1, active compounds read low
[4] = S. cerevisiae deletion strains, locus YBR229C, strain ROT2, active compounds read low
[5] = S. cerevisiae deletion strains, locus YCL061C, strain MRC1, active compounds read low
[6] = S. cerevisiae deletion strains, locus YDR150W, strain NUM1, active compounds read low
[7] = S. cerevisiae deletion strains, locus YEL061C, strain CIN8, active compounds read low
[8] = S. cerevisiae deletion strains, locus YGR078C, strain PAC10, active compounds read low
[9] = S. cerevisiae deletion strains, locus YHR087W, strain rtc3, active compounds read low
[10] = S. cerevisiae deletion strains, locus YJR043C, strain POL32, active compounds read low
[11] = S. cerevisiae deletion strains, locus YJR075W, strain HOC1, active compounds read low
[12] = S. cerevisiae deletion strains, locus YLR039C, strain RIC1, active compounds read low
[13] = S. cerevisiae deletion strains, locus YLR058C, strain SHM2 (second series), active compounds read low
[14] = S. cerevisiae deletion strains, locus YLR085C, strain ARP6, active compounds read low
[15] = S. cerevisiae deletion strains, locus YLR262C, strain YPT6, active compounds read low
[16] = S. cerevisiae deletion strains, locus YML094W, strain GIM5, active compounds read low
[17] = S. cerevisiae deletion strains, locus YMR219W, strain ESC1, active compounds read low
[18] = S. cerevisiae deletion strains, locus YMR263W, strain SAP30, active compounds read low
[19] = S. cerevisiae deletion strains, locus YNL153C, strain GIM3, active compounds read low
[20] = S. cerevisiae deletion strains, locus YNL298W, strain CLA4 (second series), active compounds read low
[21] = S. cerevisiae deletion strains, locus YNL322C, strain KRE1, active compounds read low
[22] = S. cerevisiae deletion strains, locus YNR030W, strain Alg12, active compounds read low
[23] = S. cerevisiae deletion strains, locus YPL055C, strain LGE1, active compounds read low
[24] = S. cerevisiae deletion strains, locus YPL241C, strain CIN2, active compounds read low
[25] = S. cerevisiae deletion strains, locus YPR135W, strain CTF4, active compounds read low

Measured: normalized growth

Cc1ccc(S(=O)(=O)n2c(Sc3ccc([N+](=O)[O-])cc3[N+](=O)[O-])nc3cc(C)ccc32)cc1
inactive: S. cerevisiae deletion strains, locus YAR019C, strain CDC15, active compounds read low 0.996 | S. cerevisiae deletion strains, locus YBL105C, strain PKC1, active compounds read low 0.972 | S. cerevisiae deletion strains, locus YBR135W, strain CKS1, active compounds read low 0.983 | S. cerevisiae deletion strains, locus YBR136W, strain MEC1, active compounds read low 0.986 | S. cerevisiae deletion strains, locus YBR160W, strain CDC28, active compounds read low 0.986 | S. cerevisiae deletion strains, locus YDL017W, strain CDC7, active compounds read low 0.986 | S. cerevisiae deletion strains, locus YDL028C, strain MPS1, active compounds read low 0.992 | [1] 0.989 | S. cerevisiae deletion strains, locus YDL108W, strain KIN28, active compounds read low 0.987 | S. cerevisiae deletion strains, locus YDL132W, strain cdc53, active compounds read low 0.989 | S. cerevisiae deletion strains, locus YDL214C, strain PRR2, active compounds read low 0.947 | S. cerevisiae deletion strains, locus YDR052C, strain DBF4, active compounds read low 0.987 | S. cerevisiae deletion strains, locus YDR054C, strain cdc34, active compounds read low 0.986 | S. cerevisiae deletion strains, locus YDR226W, strain ADK1, active compounds read low 0.987 | S. cerevisiae deletion strains, locus YDR477W, strain SNF1, active compounds read low 0.968 | S. cerevisiae deletion strains, locus YER123W, strain YCK3, active compounds read low 0.92 | S. cerevisiae deletion strains, locus YER133W, strain GLC7, active compounds read low 0.945 | S. cerevisiae deletion strains, locus YFL009W, strain cdc4, active compounds read low 0.989 | S. cerevisiae deletion strains, locus YFL029C, strain CAK1, active compounds read low 0.988 | S. cerevisiae deletion strains, locus YFR003C, strain YPI1, active compounds read low 0.986 | S. cerevisiae deletion strains, locus YFR019W, strain FAB1, active compounds read low 0.961 | S. cerevisiae deletion strains, locus YFR028C, strain CDC14, active compounds read low 0.99 | S. cerevisiae deletion strains, locus YGR040W, strain KSS1, active compounds read low 0.97 | S. cerevisiae deletion strains, locus YGR052W, strain FMP48, active compounds read low 0.966 | S. cerevisiae deletion strains, locus YGR092W, strain DBF2, active compounds read low 0.86 | S. cerevisiae deletion strains, locus YHR079C, strain IRE1, active compounds read low 0.884 | S. cerevisiae deletion strains, locus YHR082C, strain KSP1, active compounds read low 1.04 | S. cerevisiae deletion strains, locus YHR205W, strain SCH9, active compounds read low 0.868 | S. cerevisiae deletion strains, locus YIL147C, strain SLN1, active compounds read low 0.99 | S. cerevisiae deletion strains, locus YJL095W, strain BCK1, active compounds read low 0.879 | S. cerevisiae deletion strains, locus YJL128C, strain PBS2, active compounds read low 0.939 | S. cerevisiae deletion strains, locus YJL157C, strain FAR1, active compounds read low 0.936 | S. cerevisiae deletion strains, locus YJR016C, strain ILV3, active compounds read low 0.986 | S. cerevisiae deletion strains, locus YJR066W, strain TOR1 (second series), active compounds read low 0.898 | S. cerevisiae deletion strains, locus YJR066W, strain TOR1, active compounds read low 1 | S. cerevisiae deletion strains, locus YKL048C, strain ELM1, active compounds read low 0.947 | S. cerevisiae deletion strains, locus YKL067W, strain YNK1, active compounds read low 0.935 | S. cerevisiae deletion strains, locus YKL101W, strain HSL1, active compounds read low 0.917 | S. cerevisiae deletion strains, locus YKL193C, strain SDS22, active compounds read low 0.996 | S. cerevisiae deletion strains, locus YKL203C, strain TOR2, active compounds read low 1 | S. cerevisiae deletion strains, locus YLR133W, strain CKI1, active compounds read low 0.932 | S. cerevisiae deletion strains, locus YLR403W, strain SFP1, active compounds read low 0.917 | S. cerevisiae deletion strains, locus YML070W, strain DAK1, active compounds read low 0.926 | S. cerevisiae deletion strains, locus YMR001C, strain CDC5, active compounds read low 0.987 | S. cerevisiae deletion strains, locus YMR205C, strain PFK2 (second series), active compounds read low 0.947 | S. cerevisiae deletion strains, locus YMR277W, strain FCP1, active compounds read low 0.988 | S. cerevisiae deletion strains, locus YNL006W, strain LST8, active compounds read low 0.971 | S. cerevisiae deletion strains, locus YNL020C, strain ARK1, active compounds read low 0.898 | S. cerevisiae deletion strains, locus YNL161W, strain CBK1, active compounds read low 0.968 | S. cerevisiae deletion strains, locus YNL183C, strain NPR1, active compounds read low 0.958 | S. cerevisiae deletion strains, locus YNL207W, strain RIO2, active compounds read low 0.984 | S. cerevisiae deletion strains, locus YNL222W, strain SSU72, active compounds read low 0.975 | S. cerevisiae deletion strains, locus YNL307C, strain MCK1 (second series), active compounds read low 0.901 | S. cerevisiae deletion strains, locus YOL078W, strain AVO1, active compounds read low 0.987 | S. cerevisiae deletion strains, locus YOL136C, strain PFK27, active compounds read low 0.919 | S. cerevisiae deletion strains, locus YOR061W, strain CKA2, active compounds read low 0.873 | S. cerevisiae deletion strains, locus YOR119C, strain RIO1, active compounds read low 1.03 | S. cerevisiae deletion strains, locus YOR231W, strain MKK1, active compounds read low 0.887 | S. cerevisiae deletion strains, locus YOR329C, strain SCD5, active compounds read low 0.968 | S. cerevisiae deletion strains, locus YPL031C, strain PHO85, active compounds read low 0.951 | S. cerevisiae deletion strains, locus YPL153C, strain RAD53, active compounds read low 0.964 | S. cerevisiae deletion strains, locus YPL204W, strain HRR25, active compounds read low 0.931 | S. cerevisiae deletion strains, locus YPL209C, strain IPL1, active compounds read low 0.971 | S. cerevisiae deletion strains, locus YPL256C, strain CLN2, active compounds read low 0.862 | S. cerevisiae deletion strains, locus YPR025C, strain CCL1, active compounds read low 0.988 | S. cerevisiae deletion strains, locus YPR106W, strain ISR1, active compounds read low 0.989 | S. cerevisiae deletion strains, locus YPR111W, strain DBF20, active compounds read low 0.966 | S. cerevisiae deletion strains, strain NNK1, active compounds read low 0.982 | S. cerevisiae deletion strains, strain TSCII, active compounds read low 0.986
active: [2] 0.839 | S. cerevisiae deletion strains, locus YLR113W, strain HOG1, active compounds read low 0.748

Cc1nc(-c2nnc(Sc3ccc(C(F)(F)F)cc3[N+](=O)[O-])n2C)cs1
inactive: [3] 1.01 | [4] 1.01 | [5] 0.995 | [1] 1 | [6] 0.993 | [7] 0.998 | [8] 1.01 | [2] 0.965 | [9] 1.02 | [10] 1.01 | [11] 0.987 | [12] 0.965 | [13] 1.01 | [14] 1.14 | [15] 0.844 | [16] 1.01 | [17] 1 | [18] 1.02 | [19] 0.998 | [20] 1.01 | [21] 1 | [22] 1.01 | [23] 1.02 | [24] 1 | [25] 0.956

O=C(O)/C=C/C(=O)Nc1ccc(-n2nc(C(F)(F)F)cc2C(F)(F)F)cc1
inactive: [3] 0.987 | [4] 1 | [5] 1.01 | [1] 0.97 | S. cerevisiae deletion strains, locus YDL134C, strain PPH21, active compounds read low 1.02 | [6] 0.992 | [7] 1.03 | [8] 1.01 | [2] 1.11 | [9] 0.995 | S. cerevisiae deletion strains, locus YJL187C, strain SWE1, active compounds read low 1.01 | [10] 1 | [11] 1.08 | S. cerevisiae deletion strains, locus YKL190W, strain CNB1, active compounds read low 1.02 | [12] 1.04 | [13] 1.02 | [14] 1.07 | [15] 1.03 | [16] 1.02 | [17] 1.01 | [18] 1.02 | S. cerevisiae deletion strains, locus YMR307W, strain GAS1, active compounds read low 1.14 | S. cerevisiae deletion strains, locus YNL128W, strain TEP1, active compounds read low 1.02 | [19] 0.989 | [20] 1.05 | [21] 1 | [22] 1.02 | S. cerevisiae deletion strains, locus YOL006C, strain TOP1, active compounds read low 1.09 | [23] 1 | [24] 1.01 | [25] 1.06 | S. cerevisiae strains, strain wild type, active compounds read low 1.02
